# Measured values published in PubChem BioAssay (EPA / NIEHS).
# Where “and” joins values, the source holds several entries; their conditions need not be identical. Identical values can stand only once. The source holds several records for some structures; these can differ, active in one and inactive in another. Calls of active or inactive are those of the source. How the source made its calls: active means hit-call score of the fitted dose curve at least 0.9, where 1 is the maximum; inactive means score below 0.9.
# Assay: CCTE_Shafer_MEA_acute_synchrony_index: CCTE's Neural Acute Assay for Synchrony, Shafer Lab (AID 2284027);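 further: fitted for loss of signal so actives lower synchrony relative to DMSO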
# Description: CCTE_Shafer_MEA_acute assay is conducted using Axion Biosystems 48 well microelectrode array (MEA) plates and Maestro recording system. Each well of the MEA plate contains a grid of 16 microelectrodes embedded in the culture surface. Electrically active cells, such as neurons, can be cultured over the electrodes, and electrical activity in these cells can be recorded extracellularly. The spontaneous firing of neurons is captured from each electrode on a microsecond timescale providing both temporally and spatially precise data. […] The CCTE_Shafer_MEA_acute assay uses primary cultures of rat cortical neurons. As these cultures mature over time, neural networks develop functional activity and form cohesive networks in which electrical activity can be highly coordinated. Baseline 40-minute recordings are made on days post-plating 13 or 15, followed by a secondary 40-minute recording after chemical exposure.CCTE_Shafer_MEA_acute_synchrony_index is a component of the CCTE_Shafer_MEA_acute assay. It measures the synchrony of the neural network as a unitless measure between 0 (low synchrony) to 1 (high synchrony) during a recording in a microelectrode array (MEA) using Axion Biosystems Maestro 768 channel amplifier with the AxIS adaptive spike detector. The recordings before and after chemical treatment are used to calculate a percent change in the synchrony index in each well.Data from the assay component CCTE_Shafer_MEA_acute_synchrony_index was analyzed into 1 assay endpoint. This assay endpoint, CCTE_Shafer_MEA_acute_synchrony_index, was analyzed in the negative analysis fitting direction relative to DMSO as the negative control and baseline of activity. Using a type of functional reporter, gain or loss-of-signal activity can be used to understand electrical activity.
# Spontaneous activity in the cortical cultures was recorded using an Axion Biosystems Maestro 768 channel amplifier and Axion Integrated Studios (AxIS) v1.8 (or later) software. The amplifier recorded from all channels simultaneously (gain = 1200 x; sampling rate = 12.5 kHz/channel): raw signals were filtered with a Butterworth band-pass filter (300-5000 Hz), which filters out slower local field potentials leaving only fast potentials, i.e., "spikes", arising from extracellular currents associated with action potentials (Pine 2006; Wheeler and Nam 2011). On-line spike detection of filtered signals was conducted with the AxIS adaptive spike detector, using a threshold of 8x the root mean squared (rms) noise on each channel. Any electrodes with rms noise levels greater than 5 uV were grounded (e.g., no data were recorded). Once grounded, an electrode was grounded for the duration of the experiment. All recordings were conducted at 37 C. Wells were deemed usable if on the day of the exposure >/= 10 electrodes were active (defined as >/= 5 spikes/min). On DIV 13 or 15, a minimum of three wells from one cortical culture preparation were treated with each compound (0.03-40 uM). Prior to recording baseline activity, each mwMEA plate was placed in the Maestro at 37 C and allowed to sit for 20 min while firing rates stabilized. Baseline activity (40 min) was recorded before the addition of each compound. An additional 40 min of spontaneous activity was recorded in the presence of each compound. Changes in network parameters relative to baseline were assessed following compound treatment.
Compound,outcome,AC50
O=C(O)c1cc(Oc2ccc(C(F)(F)F)cc2Cl)ccc1[N+](=O)[O-],inactive,
CCOP(=S)(Oc1cnc(C(C)(C)C)nc1)OC(C)C (stereo not given),,31 µM (active)
COP(=O)(NC(C)=O)SC (stereo not given),inactive,0.804 µM (active)
CCOP(=S)(OCC)SCCSCC,inactive,
CC(=NC#N)N(C)Cc1ccc(Cl)nc1,inactive,
CC1=NNC(=O)N(/N=C/c2cccnc2)C1,inactive,
COc1cc(OC)nc(Sc2cccc(Cl)c2C(=O)O)n1,inactive,
CCOP(=S)(OCC)Oc1ccc2c(C)c(Cl)c(=O)oc2c1,,6.95 µM (active)
CN(C)NC(=O)CCC(=O)O,inactive,
CC[C@H](C)[C@H]1O[C@]2(C=C[C@@H]1C)C[C@@H]1C[C@@H](C/C=C(\C)[C@@H](O[C@H]3C[C@H](OC)[C@@H](O[C@H]4C[C@H](OC)[C@@H](NC)[C@H](C)O4)[C@H](C)O3)[C@@H](C)/C=C/C=C3\CO[C@@H]4[C@H](O)C(C)=C[C@@H](C(=O)O1)[C@]34O)O2,,37.6 nM (active) and 751 nM (active)
C=C(C)[C@H]1Cc2c(ccc3c2O[C@@H]2COc4cc(OC)c(OC)cc4[C@@H]2C3=O)O1,,20 µM (active)
CNC(=O)ON=C(SC)C(=O)N(C)C,inactive,
C[N+]1(C)CCCCC1,inactive,
Cc1ccn2nc(S(=O)(=O)Nc3c(F)cccc3F)nc2n1,inactive,
CON=C(C(=O)OC)c1ccccc1CON=C(C)c1cccc(C(F)(F)F)c1,,2.25 µM (active)
CC(C)N(C(=O)SCC(Cl)=C(Cl)Cl)C(C)C,,20 µM (active) and 19 µM (active)
CCc1cccc(C)c1N(C(=O)CCl)C(C)COC (stereo not given),,8.13 µM (active)

Compound,outcome,AC50
CN1COCN(Cc2cnc(Cl)s2)C1=N[N+](=O)[O-],inactive,
C[Si](Cn1cncn1)(c1ccc(F)cc1)c1ccc(F)cc1,,4.26 µM (active)
CCc1cnc(C2=NC(C)(C(C)C)C(=O)N2)c(C(=O)O)c1 (stereo not given),inactive,
N#CSCSC#N,,28.4 µM (active)
FC(F)C(F)(F)OCC(Cn1cncn1)c1ccc(Cl)cc1Cl (stereo not given),inactive,
COP(=O)(OC)C(O)C(Cl)(Cl)Cl (stereo not given),inactive,
CCOP(=O)(NC(C)C)Oc1ccc(SC)c(C)c1 (stereo not given),inactive,
C#CCC1=C(C)C(OC(=O)C2C(C=C(C)C)C2(C)C)CC1=O (stereo not given),,17.8 µM (active)
O=[N+]([O-])c1cc(C(F)(F)F)c(Cl)c([N+](=O)[O-])c1Nc1ncc(C(F)(F)F)cc1Cl,,0.481 µM (active)
CCCOCC(=Nc1ccc(Cl)cc1C(F)(F)F)n1ccnc1,,2.69 µM (active)
CSC1=N[C@@](C)(c2ccccc2)C(=O)N1Nc1ccccc1,,20 µM (active) and 22.8 µM (active)
CC(C)[C@H](C(=O)O[C@H](C#N)c1cccc(Oc2ccccc2)c1)c1ccc(Cl)cc1,,1.01 µM (active)
CN(C)[C@@H]1C(=O)C(C(N)=O)=C(O)[C@@]2(O)C(=O)C3=C(O)c4c(O)cccc4[C@@](C)(O)[C@H]3[C@H](O)[C@@H]12,inactive,
Nc1c(Cl)cc([N+](=O)[O-])cc1Cl,,32.8 µM (active)
CC(COc1ccc(Oc2ccccc2)cc1)Oc1ccccn1 (stereo not given),,20 µM (active)
CCOC(=O)CC(SP(=O)(OC)OC)C(=O)OCC (stereo not given),inactive,
CC(C)=CC1C(C(=O)OCN2C(=O)C3=C(CCCC3)C2=O)C1(C)C (stereo not given),,25.1 µM (active)
